In ChEMBL document CHEMBL1201862, “PubChem BioAssay data set” (2004) one finds Potency data, which are given here for 109 compounds.

Each structure is given as a SMILES string. The campaign covered roughly 400,000 compounds. About 2,100 (0.53%) were called active. Inconclusive results (about 14%) are left out. No rule for the calls is given here. This excerpt belongs to a sample that is enriched for actives.

Chain of Ataxin-2 (Homo sapiens) (Q99700 whole entry): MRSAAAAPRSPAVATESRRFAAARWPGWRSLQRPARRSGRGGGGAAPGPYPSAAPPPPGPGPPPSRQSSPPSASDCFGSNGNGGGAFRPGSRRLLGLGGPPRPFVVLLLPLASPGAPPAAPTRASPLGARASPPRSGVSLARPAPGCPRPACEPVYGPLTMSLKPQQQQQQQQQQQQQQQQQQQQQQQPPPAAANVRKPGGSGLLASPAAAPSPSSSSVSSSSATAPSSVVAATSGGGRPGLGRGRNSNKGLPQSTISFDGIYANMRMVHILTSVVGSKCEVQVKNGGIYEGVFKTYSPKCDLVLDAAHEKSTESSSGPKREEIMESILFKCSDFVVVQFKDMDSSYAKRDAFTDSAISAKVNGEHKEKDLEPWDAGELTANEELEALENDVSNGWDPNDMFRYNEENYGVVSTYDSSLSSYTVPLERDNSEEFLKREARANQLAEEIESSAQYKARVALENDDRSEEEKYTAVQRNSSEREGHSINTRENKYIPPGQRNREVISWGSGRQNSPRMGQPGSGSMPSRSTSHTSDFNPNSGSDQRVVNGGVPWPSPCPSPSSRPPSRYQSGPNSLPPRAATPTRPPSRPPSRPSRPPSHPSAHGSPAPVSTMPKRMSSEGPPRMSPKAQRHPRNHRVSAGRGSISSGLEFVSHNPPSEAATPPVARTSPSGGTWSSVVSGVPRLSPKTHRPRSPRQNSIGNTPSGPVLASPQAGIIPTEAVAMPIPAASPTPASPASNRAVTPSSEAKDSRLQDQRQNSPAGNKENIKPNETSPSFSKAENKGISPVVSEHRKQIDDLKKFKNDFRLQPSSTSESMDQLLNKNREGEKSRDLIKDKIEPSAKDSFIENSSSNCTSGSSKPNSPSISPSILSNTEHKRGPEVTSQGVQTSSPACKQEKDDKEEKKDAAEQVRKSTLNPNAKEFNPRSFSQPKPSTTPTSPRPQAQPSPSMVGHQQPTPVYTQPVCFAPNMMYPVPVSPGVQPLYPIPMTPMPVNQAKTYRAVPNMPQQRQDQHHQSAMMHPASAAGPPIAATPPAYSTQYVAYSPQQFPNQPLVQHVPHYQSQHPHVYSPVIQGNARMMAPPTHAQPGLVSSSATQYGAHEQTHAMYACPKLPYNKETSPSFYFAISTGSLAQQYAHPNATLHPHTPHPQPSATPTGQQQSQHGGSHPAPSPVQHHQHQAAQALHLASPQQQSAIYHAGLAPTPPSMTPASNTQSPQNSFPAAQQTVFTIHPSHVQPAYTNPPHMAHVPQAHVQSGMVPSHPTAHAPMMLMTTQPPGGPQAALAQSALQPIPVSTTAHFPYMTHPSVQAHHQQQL

This experiment addresses Ataxin-2 (Homo sapiens) (UniProt Q99700). Put plainly: qHTS for Inhibitors of ATXN expression. The experiment is classed as functional.
Take `CCN(CC)c1ccc2cc(-c3nc4ccccc4[nH]3)c(=O)oc2c1`: the Potency result was “inactive”.
To `CCC1CCCCN1S(=O)(=O)c1ccc(C(=O)Nc2sc3c(c2C(=O)NC)CCC3)cc1` (centres undefined) belongs “inactive”; to `COc1ccccc1/C=N/OC(=O)c1ccc(C)cc1`, “inactive”; to `O=[N+]([O-])c1ccc(Nc2ccccc2F)nc1`, “inactive”.
Regarding `COc1ccc(-c2nn(-c3ccccc3)cc2/C=N/Nc2ccc3ccccc3n2)cc1OC`, the Potency result was “inactive”.
Next, `COc1cccc2sc(N(CCCN(C)C)C(=O)CCS(=O)(=O)c3ccccc3)nc12`: 20 µM (active); `COCCCn1c(C(=O)NCCN2CCOCC2)cc2c(=O)n3ccccc3nc21`: “inactive”; `Nn1cnnc1SCC(=O)N1CCc2ccccc2C1`: “inactive”.
Next, `C#CCOCCOCCOCCNc1nc(N2CCN(C(=O)CCCCCCCCCCNC(=O)[C@H]([C@@H](C)CC)n3cc(CCCCN=C(N)N)nn3)CC2)nc(N2CCN(C(=O)CCCCCCCCCCNC(=O)[C@H](CO)n3cc(CCCSC)nn3)CC2)n1`: 35.5 µM (active); `O=C(Nc1nccs1)c1ccc(-c2ccc([N+](=O)[O-])cc2)o1`: “inactive”.
To `CCC(c1ccc(O)c(O)c1)C(CC)c1ccc(O)c(O)c1` (centres undefined) belongs 31.6 µM (active); to `CCC/C(C#Cc1ccc(N(C)C)cc1)=C1/c2ccccc2C(=O)N1c1ccccc1`, “inactive”.
For `Oc1ccc(-c2nccc(-c3ccc(Cl)cc3)n2)cc1`, the Potency result is “inactive”.
On to `O=c1ccc2ccc(O)cc2o1`, for which the Potency entry is “inactive”.
Regarding `COc1cccc(-c2cc(C(F)(F)F)c(C#N)c(O)n2)c1`, the Potency entry is “inactive”.
To `COC(=O)CS(=O)(=O)c1nnc([C@H](Cc2ccccc2)NC(=O)OC(C)(C)C)o1` belongs 39.8 µM (active); to `CC(C)c1ccc(CN2CCN(S(=O)(=O)c3ccc(Cl)s3)CC2)cc1`, “inactive”; to `COc1ccc(-c2sc3cc(OC)ccc3c2-c2ccc(OCCN3CCCCC3)cc2)cc1`, 25.1 µM (active).
For `CCOc1ccc(C2c3c(-c4ccc(C)cc4)n[nH]c3C(=O)N2c2ccc(Cl)cc2)cc1` (centres undefined), the Potency was 39.8 µM (active).
Next, `Cc1ccsc1C(=O)N1CCN(c2ccccn2)CC1`: “inactive”; `O=c1c2ccccc2nc(/C=C/c2ccc([N+](=O)[O-])o2)n1CCCO`: 15.8 µM (active).
Next, `Cc1c(Cl)cccc1NS(=O)(=O)c1cccc2nsnc12`: “inactive”; `Cc1ccc(Nc2cc(C)nc3nc(Cc4ccc(Cl)cc4)nn23)cc1`: 22.4 µM (active); `COc1ccccc1C1C2=C(CC(C)(C)CC2=O)N(CC(=O)O)C2=C1C(=O)CC(C)(C)C2`: “inactive”.
Next, `CCN(CC)C(=O)c1sc2nc(-c3cccs3)cc(-c3ccc(Cl)cc3)c2c1N`: “inactive”; `COc1ccccc1C1CN(c2ccccc2)N=C1c1cccs1` (centres undefined): “inactive”.
Consider `C=CCN(c1ccccc1)S(=O)(=O)c1cccc(C(=O)Oc2ccc3c(C)cc(=O)oc3c2)c1`, for which the Potency result was “inactive”.
Consider `Cc1c(-c2ccccc2)c(=O)oc2c(CN3CCN(C)CC3)c(O)ccc12`, for which the Potency result is “inactive”.
Take `CC(C)C(N)c1csc(NC(=O)Nc2cccc(C(F)(F)F)c2)n1` (centres undefined): the Potency is 35.5 µM (active).
Next, `CCSc1ccc(-c2nn(-c3ccccc3)cc2/C=C(/C#N)C(=O)NCCCOC)cc1`: “inactive”; `CC(C)(C)NC(=O)CSc1nnc(NC(=O)CCc2ccccc2)s1`: “inactive”.
Turning to `OC[C@@H]1[C@@H](c2ccc(F)cc2)C(c2cccc(Cl)c2)=NN1c1ccccc1`, the Potency entry was “inactive”.
To `CC(C)CC1C(=O)N(Cc2cn(CCC3OCCCO3)nn2)CCS(=O)(=O)N1Cc1ccc(-c2ccc(Cl)nc2)cc1` (centres undefined) belongs 31.6 µM (active); to `CC1CCCCC12NC(=O)N(CC(=O)OCc1cccc(F)c1)C2=O` (centres undefined), “inactive”; to `O=S(=O)(NCCc1ccc(F)cc1)c1cccc2cccnc12`, “inactive”.
Turning to `CCOCCCn1c(=N)c(C(N)=S)cc2c(=O)n3cccc(C)c3nc21`, the Potency result is “inactive”.
In the case of `O=C(CSc1cc(Cl)ccc1Cl)NC1CCCc2ccccc21` (centres undefined), the Potency result was “inactive”.
As for `N#Cc1c2c(c(NCCOCCO)n3c1nc1ccccc13)CCCC2`, the Potency entry was “inactive”.
Next, `COc1ccc(NC(=O)c2ccc(S(=O)(=O)N3CC(C)CC(C)C3)cc2)cc1S(N)(=O)=O` (centres undefined): “inactive”; `CCC(C)Nc1ccc(NC(C)CC)cc1` (centres undefined): 31.6 µM (active); `Nc1ccc2c3c(cccc13)C(=O)N(c1ccccc1)C2=O`: “inactive”.
Next, `O=[N+]([O-])c1ccc(Cl)cc1N/N=C/c1ccncc1`: “inactive”; `CC(=O)c1ccc(F)c(-c2cc(C)cc3c2OC(CNC(=O)c2csc(C)n2)C3)c1` (centres undefined): “inactive”.
Next, `Cc1cccc(CC(=O)NC2CCN(C)CC2)c1`: “inactive”; `O=C(Oc1ccc2c(-c3ccccc3)cc(=O)oc2c1)c1cccs1`: “inactive”.
As to `NC(=S)c1cc2ccc(O)cc2oc1=O`, the Potency result is “inactive”.
Next, `CN(c1ccccc1)S(=O)(=O)c1cc(C(=O)OCC(N)=O)ccc1Cl`: “inactive”; `CC1=C/C(=N\OS(=O)(=O)c2ccccc2)C(C(C)C)=CC1=O`: 31.6 µM (active).
With `O=C1c2cccc3c([N+](=O)[O-])ccc(c23)C(=O)N1Cc1cccnc1`, the Potency entry is “inactive”.
To `C/C(=N\NC(=O)Cc1csc(N2CCOCC2)n1)c1ccc(Cl)c(Cl)c1` belongs “inactive”; to `CCc1cnc2c(c1SC(C(C)=O)C(=O)N(C)C)c(=O)n(C)c(=O)n2C` (centres undefined), 39.8 µM (active); to `O=C(O)CN1C(=O)/C(=C\c2cccc(OCc3ccc(Cl)cc3)c2)SC1=S`, “inactive”.
Next, `CCn1c(C)nc2cc(C(=O)N/N=C(\C)c3ccccc3O)ccc21`: “inactive”; `CCCCc1cc(=O)oc2c(CN(C)C)c(O)ccc12`: “inactive”; `CCN1CCN(Cc2c(O)ccc3c(C)c(-c4ccc(OC)cc4)c(=O)oc23)CC1`: “inactive”.
To `Cc1ccc(-c2nc(N/N=C/c3cccc([N+](=O)[O-])c3)c3ccccc3n2)cc1` belongs 39.8 µM (active); to `C[C@H](CO)N1C[C@H](C)[C@@H](CN(C)C(=O)Nc2ccc(C(F)(F)F)cc2)Oc2c(NC(=O)Nc3ccccc3)cccc2C1=O`, 25.1 µM (active).
For `O=C(CSc1ncccn1)N/N=C/c1ccccc1[N+](=O)[O-]`, the Potency result was “inactive”.
`COc1ccc(OC)c2sc(N(CCN(C)C)C(=O)/C=C/c3cccs3)nc12`: the Potency is 28.2 µM (active).
Next, `CC(=O)Nc1cc[n+](CC(=O)c2cccc([N+](=O)[O-])c2)cc1`: “inactive”; `CC(=O)O/N=C/c1c(NCc2ccccc2)nc2c(C)cccn2c1=O`: “inactive”.
As to `Cn1c(=O)[nH]c(=O)c2c1nc(Br)n2Cc1ccc(Cl)cc1`, the Potency entry is “inactive”.
Next, `COc1cc(/C=C2/NC(=O)N(Cc3ccccc3F)C2=O)ccc1O`: “inactive”; `CC(C)CC1C(=O)N(Cc2cn(CCC3OCCO3)nn2)CCS(=O)(=O)N1Cc1ccc(-c2ccc(Cl)c(Cl)c2)cc1` (centres undefined): 39.8 µM (active); `COCc1cc(N2CCCC2)nc(-c2ccccc2)n1`: “inactive”.
To `COn1c(=O)c(-c2ccc(F)cc2)[n+]([O-])c2ccccc21` belongs “inactive”; to `CC(=O)Nc1cc(-c2ccc(N3CCN(C)CC3)cc2)cn2c(-c3ccc(F)cc3)cnc12`, 35.5 µM (active).
Regarding `Cc1ccc(NC(=O)CCc2nnc3ccc(N4CCC5(CC4)OCCO5)nn23)nc1`, the Potency result is “inactive”.
To `Cc1ccc2nc(N3CCN(C=O)CC3)nc(-c3ccccc3)c2c1` belongs “inactive”.
Next, `CCCS(=O)(=O)c1nnnn1-c1cccc(OC)c1`: 35.5 µM (active); `Cc1cc(NC(=O)CSc2cn(C)c3ccccc23)no1`: “inactive”; `COc1ccc(CCNc2ccc(C(CC(N)=O)NC(=O)c3ccc(Br)cc3)cc2[N+](=O)[O-])cc1` (centres undefined): 31.6 µM (active).
To `CC(=O)CCC(=O)OCC(=O)c1ccc(C(F)(F)F)cc1` belongs “inactive”; to `N#Cc1c(N)n(-c2cccc(Cl)c2)c2nc3ccccc3nc12`, “inactive”; to `Clc1ccc(-n2c(-c3cccc(Br)c3)nc3nc4ccccc4nc32)cc1`, “inactive”.
Consider `Cc1cccn2c(=O)c3cc(C(=O)N4CCCCC4)sc3nc12`, for which the Potency entry was “inactive”.
On to `C=CCn1c(NC(=O)c2ccccc2Cl)c(C#N)c2nc3ccccc3nc21`, for which the Potency result is “inactive”.
To `COc1cc(C(=O)NCCNc2nc3ccc(C)cc3cc2C#N)cc(OC)c1OC` belongs “inactive”.
Next, `CCCCCCN1C[C@H](n2cc(-c3ccc(F)cc3)nn2)[C@@H](O)C[C@@H]1c1ccc(C)cc1`: 39.8 µM (active); `O=C(C1CCCCC1)N1CCC(O)(c2ccc(Cl)cc2)CC1`: “inactive”.
Next, `CC(=O)NS(=O)(=O)c1ccc(/N=c2\ssc3c2-c2cc(C)ccc2NC3(C)C)cc1`: 39.8 µM (active); `COc1ccc(/C=C2/CCCC(CN(C)C)C2=O)cc1` (centres undefined): 13.4 µM (active).
As to `CC(Nc1nc(-c2ccc(F)cc2)cs1)c1nc2cc(Cl)c(N3CCCCC3)cc2n1CCCO` (centres undefined), the Potency was 25.1 µM (active).
Next, `CC(C)=CCC/C(C)=C/CNC(=O)C[C@H]1C[C@H](C(=O)N2CCOCC2)[C@@]2(C)c3[nH]c4cc(-c5ccco5)ccc4c3CCN2C1=O`: 39.8 µM (active); `Cc1ccc2nc3nc(NCC4CCCO4)c(C(=O)NC4CCCC4)cc3c(=O)n2c1` (centres undefined): “inactive”; `O=C(Nc1ccc(NC(=O)C2CC2)nc1)c1cnccn1`: “inactive”.
To `Oc1ccc(NCc2cccc(OCc3ccccc3)c2)cc1` belongs 28.2 µM (active); to `O=C(CCN1CCOCC1)N/N=C/c1cc(Br)cc(Br)c1O`, “inactive”; to `CCN(CC)C(=O)COC(=O)c1cc(-c2ccco2)nc2ccccc12`, “inactive”.
To `COc1cc(C(=O)NCCc2csc(-c3ccc(Cl)cc3)n2)cc(OC)c1OC` belongs 28.2 µM (active); to `Cc1c(CCC(=O)O)c(=O)oc2c(C)c3occ(-c4ccc(Cl)cc4)c3cc12`, “inactive”; to `COc1cc(OC)c(C(=O)OC(C)C(=O)Nc2cc(C(F)(F)F)ccc2Cl)cc1OC` (centres undefined), “inactive”.
On to `NNc1ncnc2sc3c(c12)CCC3`, for which the Potency entry was “inactive”.
For `COCCCn1c(=O)/c(=C/c2ccccc2OC(C)C)s/c1=C(\C#N)C(=O)Nc1ccc(C(=O)O)cc1`, the Potency entry was “inactive”.
Next, `Cc1c(Cc2ccccc2)sc(/N=C/c2c(O)ccc3ccccc23)c1C(N)=O`: “inactive”; `Nc1ccc2nn(-c3ccc(F)cc3)nc2c1`: “inactive”.
To `c1ccc(-c2cn3c(n2)CCc2ccc4cccnc4c2-3)cc1` belongs 39.8 µM (active).
To `COc1cccc(C2C=C(c3cccs3)Nc3ncnn32)c1OC` (centres undefined) belongs “inactive”; to `Cc1nc2c(sc(=S)n2Cc2ccco2)c(=O)n1CC(=O)Nc1ccc(F)cc1`, 39.8 µM (active); to `O=C(Oc1c(-c2ccccc2Cl)oc2ccccc2c1=O)c1ccc(Cl)cc1`, “inactive”.
For the compound `CCOC(=O)c1c(CSc2ccccc2)n(C)c2cc(Br)c(OCC(O)CNC(CO)(CO)CO)cc12` (centres undefined), the Potency was 25.1 µM (active).
Next, `C=CCC[C@@H](Cc1ccc(F)cc1)C(=O)OC[C@@H]1CCCN1C(=O)[C@H](CC=C)CC(=O)N[C@H](CO)Cc1ccccc1`: 35.5 µM (active); `CC1CCN(C(=O)CCC(=O)Nc2nnc(C(F)(F)F)s2)CC1`: “inactive”.
Next, `Cc1cccc(NS(=O)(=O)c2ccc(C)c(C(=O)NC3CCN(Cc4ccccc4)CC3)c2)c1`: “inactive”; `CC(C)C[C@@H](CN1CCC[C@H]1CN1C(=O)C(=O)NC[C@@H]1Cc1ccccc1)N1C[C@H](Cc2ccccc2)N(CC2CCCCCC2)C(=O)C1=O`: 20 µM (active).
Next, `COC(=O)c1cc(-c2cc(OC)ccc2OC)nc2c1c(=O)n(C)c(=O)n2Cc1ccccc1`: “inactive”; `CCn1c(=N)c(C(=O)NC2CCCCC2)cc2c(=O)n3cccc(C)c3nc21`: “inactive”; `CN1CCc2c(sc3c2C(=O)NC(c2ccccc2)N3)C1` (centres undefined): “inactive”.
Regarding `Cc1ccc(CN2C(=O)C(=O)c3cc(Br)cc(C)c32)cc1`, the Potency is 39.8 µM (active).
